The record followed here is PubChem BioAssay.

Activity calls are given as the source filed them.

Assay [1] concerns Noggin (protein binding on small-molecule microarray). Put plainly: Noggin binders on small-molecule microarray, primary screen, biochemical, 635/667 nm fluorescence (AID 1095).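 Further: score merges 667 nm feature fluorescence with signal to noise over triplicate slides.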 The settings on record: 635 nm fluorescence, higher = more signal.
Assay [2] addresses Neurogenic locus notch homolog protein 3 (Homo sapiens) (UniProt Q9UM47). Put plainly: NOTCH3 binders on small-molecule microarray, primary screen, biochemical, 635/667 nm fluorescence (AID 1096). Conditions: NOTCH3 binding, 635 nm fluorescence, higher = more signal.
Assay [3] in a line: small-molecule microarray binders of probe aEGFR, primary screen, biochemical, biotinylated probe, 635/667 nm fluorescence (AID 1097).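 Further: probe is a biotinylated anti-EGFR antibody binding compounds printed on slides; score combines fluorescence near 667 nm and signal to noise of each spot.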 Conditions: higher = more signal.
Assay [4] deals with Plasmodium falciparum Sir2 (PF13_0152, Sir2A). Put plainly: pfSir2 binders on small-molecule microarrays, primary screen, biochemical, small-molecule microarray, 635 nm fluorescence (AID 1098).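 Further: score merges spot fluorescence intensity with its signal-to-noise ratio.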 The settings on record: small-molecule microarray binding, fluorescence 635 nm; higher = more signal.
Assay [5] is described as follows: small-molecule microarray binders of probe aDKK1, primary screen, biochemical, biotinylated probe, 635/667 nm fluorescence (AID 1099).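 Further: score merges 667nm spot fluorescence with signal to noise across triplicate slides.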 Conditions: higher = more signal.
Assay [6] in a line: small-molecule microarray binders of probe aCHRDL2, primary screen, biochemical, biotinylated probe, 635/667 nm fluorescence (AID 1100). Conditions: higher = more signal.
Assay [7] is described as follows: splicing luciferase reporter signal modulators, primary screen, spliceosome inhibition project, cell-based, HEK293, splice +/- reporter (AID 1101).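 Further: HEK293 cells carrying a splicing-competent luciferase reporter gene; test concentration not given here.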 Conditions: luminescence, 24 h, higher = more signal, called active from +8 up or from −8 down.
The target in assay [8] is Fibroblast growth factor 10 (Homo sapiens) (UniProt O15520). Put plainly: FGF10 binders on small-molecule microarrays, primary screen, biochemical, small-molecule microarray, 635 nm fluorescence (AID 1102). Conditions: FGF10 binding, fluorescence 635 nm, higher = more signal.
Assay [9] concerns glycogen synthase kinase-3 (GSK3A per assay name; protocol says GSK3B). Put plainly: GSK3 binders on small-molecule microarrays, primary screen, biochemical, small-molecule microarray, 635 nm fluorescence, GSK3A (AID 1103). Further: the record names both GSK3A and GSK3B. Conditions: small-molecule microarray binding, fluorescence 635 nm; higher = more signal.
Assay [10] has as its target Epidermal growth factor receptor (Homo sapiens) (UniProt P00533). Put plainly: EGFR binders on small-molecule microarrays, primary screen, biochemical, small-molecule microarray, 635 nm fluorescence (AID 1104).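 Further: score merges 667 nm emission intensity with spot signal to noise over triplicate slides.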 The settings on record: EGFR binding, higher = more signal.
The target in assay [11] is Follistatin-related protein 3 (Homo sapiens) (UniProt O95633). Put plainly: FSTL3 binders on small-molecule microarrays, primary screen, biochemical, small-molecule microarray, 635 nm fluorescence (AID 1105).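 Further: score merges emission near 667 nm and signal to noise per printed spot across three slides.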 Conditions: FSTL3 binding, higher = more signal.
Assay [12] deals with Dickkopf-related protein 1 (Homo sapiens) (UniProt O94907). Put plainly: DKK1 binders on small-molecule microarrays, primary screen, biochemical, small-molecule microarray, 635 nm fluorescence scan (AID 1106).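 Further: score merges emission near 667 nm with signal to noise over three replicate slides.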 The settings on record: DKK1 binding, higher = more signal.
Assay [13] concerns Inhibin beta A chain (activin A). Put plainly: INHBA (activin A) binders on microarrays, primary screen, biochemical, small-molecule microarray, 635 nm fluorescence scan (AID 1107).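 Further: mouse activin A protein probed at 4.33 µg/mL on printed slides; score merges bound-protein fluorescence near 667 nm with spot signal-to-noise.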 Conditions: small-molecule microarray binding, higher = more signal.
Assay [14] deals with Human papillomavirus type 1a protein E7 (residues 44-93). Put plainly: HPV1a E7 fragment binders on microarrays, primary screen, biochemical, small-molecule microarray, residues 44-93, 635 nm fluorescence (AID 1108).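 Further: E7 fragment applied at 1 µg/mL in TBST for 1 h at 4 C; score combines spot fluorescence with its signal to noise ratio.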 Conditions: small-molecule microarray binding, fluorescence 635 nm; higher = more signal.
The nature of assay [15]: modulators of HCV replicon luciferase signal, primary screen, HCV replication inhibitor project, Huh7 cells, luciferase reporter (AID 1109).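 Further: huh7 hepatoma cells harbouring a luciferase neomycin HCV replicon reporter; luciferase luminescence as measure of HCV replicon replication; test concentration not given here.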 The settings on record: 48 h, higher = more signal. For orientation: In antiviral work, replicon cells carry a viral genome segment that copies itself.
Assay [16] has as its target Left-right determination factor 2 (Homo sapiens) (UniProt O00292). Put plainly: LEFTY2 binders on small-molecule microarrays, primary screen, biochemical, small-molecule microarray, 635 nm fluorescence scan (AID 1110). Conditions: LEFTY2 binding, higher = more signal.
Assay [17] has as its target Calmodulin-1 (Homo sapiens) (UniProt P0DP23). Put plainly: CALM1 binders on microarrays, EGTA buffer, profiling panel, biochemical, small-molecule microarray, Cy5-labelled CALM1 (AID 1111).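 Further: labelled calmodulin applied in Tris saline Tween buffer holding calcium plus EGTA and DTT.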 The settings on record: Cy5-CALM1 binding fluorescence, higher = more signal.
For assay [18] the target is unchanged. Put plainly: calcium-bound CALM1 binders on microarrays, profiling panel, artefact control for SMM control-protein annotation, biochemical, small-molecule microarray, Cy5-labelled CALM1, plus calcium (AID 1112).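 Further: score merges spot fluorescence with signal to noise from triplicate slides.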 Conditions: Cy5-CALM1 binding fluorescence, higher = more signal.
The nature of assay [19]: small-molecule microarray binders of probe aWnt5a, primary screen, biochemical, biotinylated probe, 635/667 nm fluorescence (AID 1113).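 Further: score merges 667 nm fluorescence intensity with signal-to-noise per printed feature.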 The settings on record: higher = more signal.
Assay [20] can be described thus: small-molecule microarray binders of probe aShh, primary screen, biochemical, biotinylated probe, 635/667 nm fluorescence (AID 1114).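 Further: probe is biotin-labelled aShh protein from a stem cell growth factor screen; measures binding of labelled protein to compounds printed on the slide; score merges feature fluorescence at 667 nm with signal-to-noise.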 The settings on record: higher = more signal.

Sequence of Fibroblast growth factor 10 (Homo sapiens) (O15520 whole entry, looked up): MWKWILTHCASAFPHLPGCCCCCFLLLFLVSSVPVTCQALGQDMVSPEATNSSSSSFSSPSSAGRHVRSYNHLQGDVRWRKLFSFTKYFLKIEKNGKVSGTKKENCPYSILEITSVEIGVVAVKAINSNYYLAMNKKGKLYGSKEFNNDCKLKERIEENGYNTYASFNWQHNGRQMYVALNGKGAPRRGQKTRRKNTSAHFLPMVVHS
Sequence of Follistatin-related protein 3 (Homo sapiens) (O95633 whole entry, looked up): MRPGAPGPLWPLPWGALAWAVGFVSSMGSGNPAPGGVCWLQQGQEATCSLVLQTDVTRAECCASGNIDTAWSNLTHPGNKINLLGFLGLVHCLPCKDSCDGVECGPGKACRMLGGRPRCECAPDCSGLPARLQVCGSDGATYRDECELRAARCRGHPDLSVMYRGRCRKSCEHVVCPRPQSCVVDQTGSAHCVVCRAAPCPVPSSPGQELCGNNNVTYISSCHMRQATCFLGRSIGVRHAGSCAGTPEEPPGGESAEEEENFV
Sequence of Dickkopf-related protein 1 (Homo sapiens) (O94907 whole entry, looked up): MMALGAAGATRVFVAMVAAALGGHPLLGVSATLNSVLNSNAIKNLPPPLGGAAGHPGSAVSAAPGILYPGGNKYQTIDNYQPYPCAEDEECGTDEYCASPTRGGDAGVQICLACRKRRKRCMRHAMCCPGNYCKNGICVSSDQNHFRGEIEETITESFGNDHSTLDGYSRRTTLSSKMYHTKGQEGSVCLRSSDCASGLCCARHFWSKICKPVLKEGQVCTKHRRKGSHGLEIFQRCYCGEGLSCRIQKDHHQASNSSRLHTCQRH
Sequence of Left-right determination factor 2 (Homo sapiens) (O00292 whole entry, looked up): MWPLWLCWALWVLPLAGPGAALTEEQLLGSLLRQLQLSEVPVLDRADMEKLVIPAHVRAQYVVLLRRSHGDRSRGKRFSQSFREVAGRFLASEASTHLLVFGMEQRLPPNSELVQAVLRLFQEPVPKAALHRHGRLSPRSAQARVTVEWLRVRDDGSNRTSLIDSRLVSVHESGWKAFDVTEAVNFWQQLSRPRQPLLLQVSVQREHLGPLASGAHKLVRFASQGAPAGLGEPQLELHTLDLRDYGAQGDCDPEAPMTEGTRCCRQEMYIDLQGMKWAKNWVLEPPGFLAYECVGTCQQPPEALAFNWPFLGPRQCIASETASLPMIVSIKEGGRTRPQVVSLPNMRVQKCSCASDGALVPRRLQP
Sequence of Epidermal growth factor receptor (Homo sapiens) (P00533 whole entry, looked up): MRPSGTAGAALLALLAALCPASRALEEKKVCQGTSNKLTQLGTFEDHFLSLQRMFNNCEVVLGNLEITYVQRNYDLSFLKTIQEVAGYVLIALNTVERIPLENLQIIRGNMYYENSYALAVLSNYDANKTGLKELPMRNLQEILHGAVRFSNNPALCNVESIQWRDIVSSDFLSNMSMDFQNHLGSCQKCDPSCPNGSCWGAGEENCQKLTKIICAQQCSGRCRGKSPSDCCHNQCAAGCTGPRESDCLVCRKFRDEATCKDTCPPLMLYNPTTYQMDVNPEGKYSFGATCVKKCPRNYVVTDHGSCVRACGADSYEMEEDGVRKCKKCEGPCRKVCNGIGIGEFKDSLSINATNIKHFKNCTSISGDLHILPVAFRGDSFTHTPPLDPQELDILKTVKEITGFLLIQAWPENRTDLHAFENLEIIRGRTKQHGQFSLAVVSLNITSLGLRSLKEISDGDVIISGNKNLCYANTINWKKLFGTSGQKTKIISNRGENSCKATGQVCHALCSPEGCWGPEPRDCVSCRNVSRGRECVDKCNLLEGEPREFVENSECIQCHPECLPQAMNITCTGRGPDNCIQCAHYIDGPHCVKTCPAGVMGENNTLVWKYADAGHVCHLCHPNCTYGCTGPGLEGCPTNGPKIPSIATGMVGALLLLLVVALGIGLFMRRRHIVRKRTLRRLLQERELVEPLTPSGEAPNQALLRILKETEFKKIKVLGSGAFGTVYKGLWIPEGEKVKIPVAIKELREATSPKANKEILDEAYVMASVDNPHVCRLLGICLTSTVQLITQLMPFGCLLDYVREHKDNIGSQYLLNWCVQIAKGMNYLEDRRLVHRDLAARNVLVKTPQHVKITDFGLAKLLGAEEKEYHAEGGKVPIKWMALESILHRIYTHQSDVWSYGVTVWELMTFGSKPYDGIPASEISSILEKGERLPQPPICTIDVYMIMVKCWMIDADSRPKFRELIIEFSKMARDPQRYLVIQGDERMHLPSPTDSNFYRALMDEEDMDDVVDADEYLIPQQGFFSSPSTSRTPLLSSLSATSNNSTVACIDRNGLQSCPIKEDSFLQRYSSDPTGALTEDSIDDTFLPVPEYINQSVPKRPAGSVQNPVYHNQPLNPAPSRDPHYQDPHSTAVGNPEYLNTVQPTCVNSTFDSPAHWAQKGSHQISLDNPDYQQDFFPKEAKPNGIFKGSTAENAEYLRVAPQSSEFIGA
Sequence of Neurogenic locus notch homolog protein 3 (Homo sapiens) (Q9UM47 whole entry, looked up): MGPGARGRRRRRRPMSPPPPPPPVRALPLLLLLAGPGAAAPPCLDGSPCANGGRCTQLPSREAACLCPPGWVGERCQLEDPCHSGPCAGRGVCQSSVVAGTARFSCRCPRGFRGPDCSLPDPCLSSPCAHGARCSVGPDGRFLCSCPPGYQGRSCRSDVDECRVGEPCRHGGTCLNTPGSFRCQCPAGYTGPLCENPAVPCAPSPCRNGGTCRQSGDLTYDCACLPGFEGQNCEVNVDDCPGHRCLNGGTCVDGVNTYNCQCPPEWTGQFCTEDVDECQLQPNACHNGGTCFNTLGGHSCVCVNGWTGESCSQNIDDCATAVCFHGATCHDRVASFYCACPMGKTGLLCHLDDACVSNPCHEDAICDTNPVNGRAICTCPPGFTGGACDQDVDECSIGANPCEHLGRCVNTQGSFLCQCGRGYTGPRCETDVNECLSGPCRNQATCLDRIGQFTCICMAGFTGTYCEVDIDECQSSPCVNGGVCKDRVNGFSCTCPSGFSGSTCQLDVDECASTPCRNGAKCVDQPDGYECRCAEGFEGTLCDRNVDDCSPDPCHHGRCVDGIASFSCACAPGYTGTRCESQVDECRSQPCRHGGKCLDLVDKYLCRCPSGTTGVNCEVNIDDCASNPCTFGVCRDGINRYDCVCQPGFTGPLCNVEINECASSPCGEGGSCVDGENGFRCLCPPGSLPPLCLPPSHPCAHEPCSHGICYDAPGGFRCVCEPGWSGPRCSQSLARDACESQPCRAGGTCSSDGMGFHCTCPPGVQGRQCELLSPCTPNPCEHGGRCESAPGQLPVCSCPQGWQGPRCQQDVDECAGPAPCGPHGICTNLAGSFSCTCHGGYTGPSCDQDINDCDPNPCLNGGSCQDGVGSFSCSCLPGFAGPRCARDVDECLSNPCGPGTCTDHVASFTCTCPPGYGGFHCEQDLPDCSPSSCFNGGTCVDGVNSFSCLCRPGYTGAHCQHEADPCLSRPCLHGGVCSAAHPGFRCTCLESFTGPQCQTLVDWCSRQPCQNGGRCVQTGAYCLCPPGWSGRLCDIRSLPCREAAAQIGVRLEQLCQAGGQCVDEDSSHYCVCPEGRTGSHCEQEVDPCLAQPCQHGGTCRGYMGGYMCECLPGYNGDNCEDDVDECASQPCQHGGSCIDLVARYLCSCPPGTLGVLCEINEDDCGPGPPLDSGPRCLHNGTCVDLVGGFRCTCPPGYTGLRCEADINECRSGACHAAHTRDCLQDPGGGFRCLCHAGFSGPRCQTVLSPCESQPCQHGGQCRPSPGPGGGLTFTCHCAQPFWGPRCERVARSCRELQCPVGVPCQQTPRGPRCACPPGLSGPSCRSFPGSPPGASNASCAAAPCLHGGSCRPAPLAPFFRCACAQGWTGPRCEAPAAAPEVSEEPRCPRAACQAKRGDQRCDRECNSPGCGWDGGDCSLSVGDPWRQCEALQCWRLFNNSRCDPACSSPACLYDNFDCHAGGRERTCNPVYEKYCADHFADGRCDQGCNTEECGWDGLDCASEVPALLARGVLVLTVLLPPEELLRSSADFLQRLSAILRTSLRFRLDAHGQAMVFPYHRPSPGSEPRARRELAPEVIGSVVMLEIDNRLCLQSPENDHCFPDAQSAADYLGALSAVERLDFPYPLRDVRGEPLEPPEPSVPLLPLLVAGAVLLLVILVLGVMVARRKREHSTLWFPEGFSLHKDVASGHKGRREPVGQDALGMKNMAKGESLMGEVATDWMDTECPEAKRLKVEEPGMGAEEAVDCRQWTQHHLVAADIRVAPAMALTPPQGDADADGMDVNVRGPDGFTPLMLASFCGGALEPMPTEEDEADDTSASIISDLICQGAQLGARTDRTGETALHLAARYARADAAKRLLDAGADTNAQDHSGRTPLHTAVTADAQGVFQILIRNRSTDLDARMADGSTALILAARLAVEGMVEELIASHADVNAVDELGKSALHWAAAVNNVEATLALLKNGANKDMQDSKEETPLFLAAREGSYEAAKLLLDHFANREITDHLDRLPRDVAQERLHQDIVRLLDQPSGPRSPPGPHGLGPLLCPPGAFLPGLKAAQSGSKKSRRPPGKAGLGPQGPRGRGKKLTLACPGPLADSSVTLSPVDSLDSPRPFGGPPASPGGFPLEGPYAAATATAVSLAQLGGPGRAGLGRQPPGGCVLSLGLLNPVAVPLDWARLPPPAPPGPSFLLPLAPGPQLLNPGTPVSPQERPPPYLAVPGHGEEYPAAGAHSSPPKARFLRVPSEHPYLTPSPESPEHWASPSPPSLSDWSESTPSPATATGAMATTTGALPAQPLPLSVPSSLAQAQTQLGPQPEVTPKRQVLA

`Cc1ccc(N2C(=O)c3ccccc3[C@](C)(C(=O)NCC(F)(F)F)[C@@H]2c2ccc(CO)cc2)nc1`: the composite z-score in assay [1] is -1.81; in [2], -2.16; in assay [3], -0.352; in assay [4] it was 0.919; in assay [5], 0.421; in assay [6], 0.949. Moreover, the composite z-score was -0.975 in [8]; -1.29 in assay [9]; -1.27 in assay [10]; -1.82 in assay [11]; -1.15 in [12]; -0.528 in assay [13]. Further, the composite z-score is -2.53 in [14]; -1.47 in assay [16]; -0.538 in [17]; 0.733 in assay [18]; -0.132 in assay [19]; -0.291 in assay [20]. The z-score in assay [7] was 0.21 (inactive); in [15], 0.208.

Take `O=c1n(-c2ccccc2)c(=O)n2n1CC(COc1ccccc1)=C1[C@@H](CCc3ccccc3)OB(O)C[C@@H]12`: the composite z-score in assay [1] was 0.814; in assay [2], 1.03; in [3], 0.0209; in assay [4] it was 0.812; in assay [5] it was -0.178; in [6], -0.482. Further, the composite z-score came to 1.02 in assay [8]; 0.59 in [9]; 0.235 in [10]; 0.728 in assay [11]; 0.488 in assay [12]; 0.0187 in [13]. The composite z-score in [14] was determined as 0.398; in assay [16], 0.41; in assay [17], 0.0534; in [18] it was 0.205; in assay [19] it was 0.0181; in assay [20], 0.277. The values for the z-score in assay [7] and in [15] were -1.14 (inactive) and -1.91, respectively.

With `C#CCOc1ccc(C[C@H]2C(=O)O[C@H](Cc3ccccc3)[C@H](/C=C/C3CC3)N2CC#C)cc1`, the composite z-score in assay [1] is -0.493; in [2], -1.74; in [3], -0.206; in assay [4] it was 1.32; in [5] it was -0.162; in assay [6], -0.0338. The composite z-score was -0.425 in [8]; -0.526 in assay [9]; -0.925 in [10]; -0.566 in assay [11]; -0.175 in assay [12]; 0.809 in [13]. The composite z-score was -0.462 in assay [14]; -0.36 in [16]; -0.491 in assay [17]; -0.685 in assay [18]; -0.176 in assay [19]; -0.153 in assay [20]. Further, the z-score in [7] is -1.18 (inactive); in assay [15], -2.14.

In the case of `NC(=O)N1C(=O)C2C(C1=O)C1C=C(c3ccc(CO)cc3)C2C(C2CC2)N1Cc1cc2c(cc1Br)OCO2` (stereo not given), the composite z-score in assay [1] is 0.176; in assay [2], 0.623; in assay [3] it was -0.0975; in [4] it was 0.105; in assay [5], 0.176; in assay [6] it was 0.691. Also, the composite z-score in assay [8] was 0.151; in [9], 0.314; in [10], -0.505; in [11], -0.0544; in assay [12], -0.196; in assay [13] it was 1.34. The composite z-score in assay [14] is 0.0207; in assay [16], -0.254; in assay [17], 0.438; in assay [18] it was 0.163; in [19] it was -0.124; in [20] it was -0.0146. Further, the z-score in assay [7] is -0.87 (inactive); in assay [15] it was -1.03.

For `O=C1O[C@H](c2ccccc2)[C@H](c2ccccc2)N2[C@H]1[C@@H](C(=O)Nc1nc3ccccc3s1)[C@]1(C(=O)Nc3ccc(C#CCCO)cc31)[C@H]2c1ccccc1OCCO`, the composite z-score in [1] is 0.244; in assay [2], 0.912; in assay [3], 0.0381; in assay [4], 1.35; in assay [5] it was 0.676; in assay [6] it was 0.784. Also, the composite z-score in [8] turned out to be 0.545; in assay [9], 1.31; in assay [10], 0.289; in [11], 0.892; in assay [12], 0.328; in [13], 0.793. In addition, the composite z-score in assay [14] came to 0.793; in [16], 0.537; in assay [17] it was 1.74; in assay [18], 0.439; in assay [19], 0.0849; in assay [20] it was 0.355. For the same compound, the values for the z-score in [7] and in assay [15] were -0.0121 (inactive) and -1.79, respectively.
